Records with an inconclusive call do not appear. Activity calls are given as the source filed them. Unless noted, calls follow the shape of the dose curve; as a rule, active = well fitted curve in the direction sought with a large enough effect in the repeat runs; inconclusive = weak or mixed curves; inactive = no such curve, though single readings can be large; an effect the other way counts as inactive or inconclusive.
Tests used:
[1] = qHTS assay to identify small molecule antagonists of the sonic hedgehog signaling (Shh) pathway (AID 1259369; calls by dose curve; also: nearly all actives have a fitted effect of over 45% in size; also: potency is read from the fitted curve at half-maximal effect)
Outline: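 NIH/3T3-derived 3T3Gli1-Luc cells with stably integrated Gli1-Luc reporter were preincubated 4hr at 37 C, then given compounds in DMSO plus Shh conditioned medium and incubated 24hr. Firefly luciferase luminescence read after 30min reagent at room temperature.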

[2] = qHTS assay to identify small molecule agonists of the androgen receptor (AR) signaling pathway in the presence of an antagonist - cell viability counter screen (AID 1259379); also: nearly all actives have a fitted effect of over 25% in size; also: potency is read from the fitted curve at half-maximal effect;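 as to activity change, negative = cytotoxicity: MDA-kb2 human breast cancer cells carrying an MMTV luciferase reporter; series mostly up to about 92 µM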
Outline: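 MDA-kb2 human breast carcinoma cells (stable MMTV-luciferase, AR/GR responsive) were seeded 3,000 cells/well, pre-incubated 5 hr at 37C without CO2, then given 3.0uM nilutamide and compounds at 15 concentrations for 16 hr. Viability was read by CellTiter-Fluor fluorescence.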

[3] = qHTS assay to identify small molecule agonists of the estrogen receptor beta (ER-beta) signaling pathway - cell viability counter screen (AID 1259380); also: nearly all actives have a fitted effect of over 30% in size; also: potency is read from the fitted curve at half-maximal effect
Outline: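 ER-beta-UAS-bla HEK293T cells in medium with 2% charcoal-stripped FBS were preincubated 6 hr at 37C, dosed with compound in DMSO for 16 hr, then after the bla read, CellTiter-Glo was added for 30 min at room temperature; luminescence recorded.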

[4] = qHTS assay to identify small molecule antagonists of the estrogen receptor beta (ER-beta) signaling pathway - cell viability counter screen (AID 1259382); also: nearly all actives have a fitted effect of over 55% in size; also: potency is read from the fitted curve at half-maximal effect;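 as to activity change, negative = cytotoxicity: HEK293T cells carrying ER-beta-UAS-bla reporter stimulated with estradiol; series mostly up to about 92 µM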
Outline: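 ER-beta-UAS-bla HEK293T cells (2,000/well, 2% charcoal-stripped FBS) were pre-incubated 6 hr at 37C, then given compound plus 1nM final 17-beta-estradiol for 16 hr. Viability was read in the same wells by CellTiter-Glo luminescence after 30 min at room temperature.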

[5] = qHTS assay to identify small molecule agonists or antagonists of the thyroid stimulating hormone receptor (TSHR) signaling pathway - wild type cell line counter screen (AID 1259384; calls by dose curve)
Outline: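 Wild-type HEK293 cells were plated 18 h at 37 C/5% CO2, pin-dosed with compound plus Ro20-1724 medium, held 30 min at room temperature, then given cAMP-d2 and anti-cAMP-cryptate; fluorescence was read after 1 h. Fifteen concentrations, triplicate.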

[6] = target: Thyrotropin receptor (Homo sapiens) (UniProt P16473); assay: qHTS assay to identify small molecule antagonists of the thyroid stimulating hormone receptor (TSHR) signaling pathway (AID 1259385; calls by dose curve; also: nearly all actives have a fitted effect of over 20% in size; also: potency is read from the fitted curve at half-maximal effect)
Sequence of Thyrotropin receptor (Homo sapiens) (P16473 whole entry, looked up): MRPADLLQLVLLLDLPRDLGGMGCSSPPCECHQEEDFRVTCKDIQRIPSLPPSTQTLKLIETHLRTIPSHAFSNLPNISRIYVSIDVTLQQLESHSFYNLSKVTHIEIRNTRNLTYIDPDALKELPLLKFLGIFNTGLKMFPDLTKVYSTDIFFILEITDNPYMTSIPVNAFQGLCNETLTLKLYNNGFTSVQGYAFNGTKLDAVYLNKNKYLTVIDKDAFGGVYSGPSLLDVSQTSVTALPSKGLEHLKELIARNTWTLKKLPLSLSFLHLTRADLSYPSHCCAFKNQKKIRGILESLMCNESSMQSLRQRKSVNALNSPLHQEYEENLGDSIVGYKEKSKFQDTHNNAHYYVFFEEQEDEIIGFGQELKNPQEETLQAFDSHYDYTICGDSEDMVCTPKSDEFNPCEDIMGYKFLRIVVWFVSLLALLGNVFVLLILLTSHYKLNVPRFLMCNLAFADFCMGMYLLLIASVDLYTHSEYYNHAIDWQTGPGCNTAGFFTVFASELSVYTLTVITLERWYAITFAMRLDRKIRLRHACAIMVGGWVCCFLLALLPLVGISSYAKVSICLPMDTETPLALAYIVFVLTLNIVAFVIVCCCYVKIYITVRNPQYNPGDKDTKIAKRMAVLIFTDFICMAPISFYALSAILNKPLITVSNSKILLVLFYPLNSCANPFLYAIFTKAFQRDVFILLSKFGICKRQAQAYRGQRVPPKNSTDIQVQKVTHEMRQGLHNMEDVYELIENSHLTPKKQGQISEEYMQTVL
Outline: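 TSHR-HEK293 cells were plated and held 18 h at 37C/5% CO2, then given compound plus Ro20-1724 and stimulated with TSH at 1.5 ng/mL final. After 30 min at room temperature, cAMP was detected with cAMP-d2/anti-cAMP-cryptate (1 h) by fluorescence.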

[7] = qHTS assay to identify small molecule agonists of the estrogen receptor alpha (ER-alpha) signaling pathway in the presence of an antagonist - cell viability counter screen (AID 1259386);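 also: cells exposed to compounds for 22 h at 37 °C before the viability read; nearly all actives have a fitted effect of over 30% in size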; also: potency is read from the fitted curve at half-maximal effect; as to activity change, negative = cytotoxicity: series mostly up to about 92 µM
Outline: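 VM7Luc4E2 cells (endogenous full-length ER-alpha, 4×ERE-luciferase) were held 5 days in phenol red-free medium with 10% charcoal-stripped FBS, plated, then given 10.0nM ICI-182,780 and compounds at 15 concentrations for 22hr at 37C; viability read by CellTiter-Fluor fluorescence.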

[8] = target: Progesterone receptor (Homo sapiens) (UniProt P06401); assay: qHTS assay to identify small molecule agonists of the progesterone receptor (PR) signaling pathway (AID 1346784; calls by dose curve; also: nearly all actives have a fitted effect of over 30% in size)
Sequence of Progesterone receptor (Homo sapiens) (P06401 whole entry, looked up): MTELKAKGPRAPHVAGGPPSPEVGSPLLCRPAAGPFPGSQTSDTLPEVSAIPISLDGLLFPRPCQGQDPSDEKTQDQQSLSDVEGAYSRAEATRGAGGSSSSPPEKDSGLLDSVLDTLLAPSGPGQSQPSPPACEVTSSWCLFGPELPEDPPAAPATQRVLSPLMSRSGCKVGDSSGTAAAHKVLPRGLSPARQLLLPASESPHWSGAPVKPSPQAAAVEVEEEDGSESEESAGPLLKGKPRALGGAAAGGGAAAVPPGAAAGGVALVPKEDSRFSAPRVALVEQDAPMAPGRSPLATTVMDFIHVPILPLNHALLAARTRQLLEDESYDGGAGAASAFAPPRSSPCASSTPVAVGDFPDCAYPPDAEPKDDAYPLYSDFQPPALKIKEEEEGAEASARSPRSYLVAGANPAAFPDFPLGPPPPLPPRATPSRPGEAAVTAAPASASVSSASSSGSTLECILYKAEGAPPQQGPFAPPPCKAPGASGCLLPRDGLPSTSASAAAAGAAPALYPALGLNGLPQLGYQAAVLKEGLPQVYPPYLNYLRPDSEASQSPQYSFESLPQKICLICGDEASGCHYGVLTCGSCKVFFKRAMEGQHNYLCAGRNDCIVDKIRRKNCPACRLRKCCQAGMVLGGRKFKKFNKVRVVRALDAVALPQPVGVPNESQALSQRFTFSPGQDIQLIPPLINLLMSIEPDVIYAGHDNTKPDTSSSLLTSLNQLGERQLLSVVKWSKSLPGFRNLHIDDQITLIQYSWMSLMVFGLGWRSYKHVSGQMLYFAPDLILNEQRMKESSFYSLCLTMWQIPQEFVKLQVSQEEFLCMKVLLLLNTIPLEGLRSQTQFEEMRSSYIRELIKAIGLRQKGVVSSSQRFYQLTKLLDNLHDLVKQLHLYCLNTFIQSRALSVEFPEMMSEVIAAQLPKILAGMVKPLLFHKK
Outline: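 Cells (PR-UAS-bla HEK 293T, GripTite) were plated in assay medium containing 2% charcoal-stripped FBS and incubated 6 hr. Test compounds in DMSO were added for 16 hr at 37C. FRET substrate was then loaded for 2 hr at room temperature before fluorescence reading.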

[9] = target: Progesterone receptor (Homo sapiens) (UniProt P06401); assay: qHTS assay to identify small molecule antagonists of the progesterone receptor (PR) signaling pathway (AID 1346795; active = well fitted inhibition curve with a large enough effect in the signal ratio in the repeat runs, not every such curve was filed as active; the % refers to the signal ratio; also: potency is read from the fitted curve at half-maximal effect)
Outline: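 Antagonist mode: compounds tested against 1 nM (final) promegestone stimulation in HEK293T cells expressing PR-UAS-bla reporter, 16 hr at 37C, 5% CO2; beta-lactamase activity detected via B/G FRET substrate after 2 hr at room temperature.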

[10] = qHTS assay to identify small molecule antagonists of the progesterone receptor (PR) signaling pathway - cell viability counter screen (AID 1346798); also: nearly all actives have a fitted effect of over 50% in size; also: potency is read from the fitted curve at half-maximal effect; as to activity change, negative = cytotoxicity: series mostly up to about 92 µM
Outline: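 Counter screen for cytotoxicity: viability of PR-UAS-bla HEK293T cells was measured with CellTiter-Glo luminescence following 16 hr compound exposure in the presence of R5020.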

[11] = qHTS assay to identify small molecule agonists of the progesterone receptor (PR) signaling pathway - cell viability counter screen (AID 1346799; calls by dose curve; also: nearly all actives have a fitted effect of over 45% in size; also: potency is read from the fitted curve at half-maximal effect)
Outline: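 Cells (PR-UAS-bla HEK293T) are plated at 3,000/well in 2% charcoal-stripped FBS medium, rested 6 hr, dosed and incubated 16 hr at 37C. CellTiter-Glo is then added and luminescence measured after 30 min at room temperature.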

[12] = qHTS assay to identify small molecule antagonists of the TGF-beta/Smad signaling pathway - cell viability counter screen (AID 1346824); also: nearly all actives have a fitted effect of over 50% in size; also: potency is read from the fitted curve at half-maximal effect
Outline: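 SBE-bla HEK 293T cells were plated overnight at 37 C, then given compounds in DMSO plus TGF-beta1 (added as 0.25 ng/mL solution) for 5 hr. After the bla read, CellTiter-Glo was added to the same wells and luminescence read after 30 min at room temperature.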

[13] = qHTS assay to identify small molecule agonists of the TGF-beta/Smad signaling pathway - cell viability counter screen (AID 1346829); also: nearly all actives have a fitted effect of over 45% in size; also: potency is read from the fitted curve at half-maximal effect; as to activity change, negative = cytotoxicity: top concentration of the series differs between compounds
Outline: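 Compound-treated SBE-bla HEK 293T cells (5 hr, 37 C) were assessed for viability with CellTiter-Glo in parallel with the reporter read.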

[14] = qHTS assay to identify small molecule agonists of the TGF-beta/Smad signaling pathway (AID 1346859; active = well fitted activation curve with a large enough effect in the signal ratio in the repeat runs, not every such curve was filed as active; the % refers to the signal ratio; also: series mostly up to about 77 µM)
Outline: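 Reporter line: HEK 293T with stably integrated SBE-controlled beta-lactamase. Compound exposure lasts 5 hr at 37 C and 5% CO2; substrate loading follows for 2 hr at room temperature, with emission read at 460 and 530 nm.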

[15] = target: Thyrotropin-releasing hormone receptor (Homo sapiens) (UniProt P34981); assay: qHTS assay to identify small molecule antagonists of the thyrotropin-releasing hormone receptor (TRHR) signaling pathway (AID 1346877; active = well fitted inhibition curve with a large enough effect in the repeat runs, not every such curve was filed as active; also: potency is read from the fitted curve at half-maximal effect; as to activity, negative = inhibition: series mostly up to about 51 µM)
Sequence of Thyrotropin-releasing hormone receptor (Homo sapiens) (P34981 whole entry, looked up): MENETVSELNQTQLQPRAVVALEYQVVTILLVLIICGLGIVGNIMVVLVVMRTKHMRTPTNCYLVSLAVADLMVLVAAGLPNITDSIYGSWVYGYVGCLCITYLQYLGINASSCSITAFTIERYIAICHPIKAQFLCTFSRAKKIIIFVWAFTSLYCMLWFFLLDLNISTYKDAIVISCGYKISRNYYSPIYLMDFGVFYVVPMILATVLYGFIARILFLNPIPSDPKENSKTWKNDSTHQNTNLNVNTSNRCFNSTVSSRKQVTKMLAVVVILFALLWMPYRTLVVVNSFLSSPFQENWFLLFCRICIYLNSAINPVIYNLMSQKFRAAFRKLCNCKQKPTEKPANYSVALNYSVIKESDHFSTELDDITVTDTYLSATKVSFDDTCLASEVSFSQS
Outline: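 TRHR-expressing HEK293 cells were seeded, cultured 18 h at 37 °C, then loaded with calcium dye for 2 h. Compounds were pre-incubated 5 min at room temperature before 1 nM TRH (final) was added, and kinetic fluorescence was recorded for 3 min.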

[16] = target: Thyrotropin-releasing hormone receptor (Homo sapiens) (UniProt P34981); assay: qHTS assay to identify small molecule agonists of the thyrotropin-releasing hormone receptor (TRHR) signaling pathway (AID 1346891; calls by dose curve; also: series mostly up to about 58 µM)
Outline: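 Cells: TRHR-Hek293, seeded and incubated 18 h. Dye loading: 2 h at 37 °C. Compound added from DMSO stock by pin tool. Read-out: kinetic calcium fluorescence over 3 min.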

[17] = target: Estrogen receptor (Homo sapiens) (UniProt P03372); assay: qHTS assay to identify small molecule agonists of the estrogen receptor alpha (ER-alpha) signaling pathway in the presence of an antagonist (AID 1259383; calls by dose curve; also: top concentration of the series differs between compounds; nearly all actives have a fitted effect of over 15% in size)
Sequence of Estrogen receptor (Homo sapiens) (P03372 whole entry, looked up): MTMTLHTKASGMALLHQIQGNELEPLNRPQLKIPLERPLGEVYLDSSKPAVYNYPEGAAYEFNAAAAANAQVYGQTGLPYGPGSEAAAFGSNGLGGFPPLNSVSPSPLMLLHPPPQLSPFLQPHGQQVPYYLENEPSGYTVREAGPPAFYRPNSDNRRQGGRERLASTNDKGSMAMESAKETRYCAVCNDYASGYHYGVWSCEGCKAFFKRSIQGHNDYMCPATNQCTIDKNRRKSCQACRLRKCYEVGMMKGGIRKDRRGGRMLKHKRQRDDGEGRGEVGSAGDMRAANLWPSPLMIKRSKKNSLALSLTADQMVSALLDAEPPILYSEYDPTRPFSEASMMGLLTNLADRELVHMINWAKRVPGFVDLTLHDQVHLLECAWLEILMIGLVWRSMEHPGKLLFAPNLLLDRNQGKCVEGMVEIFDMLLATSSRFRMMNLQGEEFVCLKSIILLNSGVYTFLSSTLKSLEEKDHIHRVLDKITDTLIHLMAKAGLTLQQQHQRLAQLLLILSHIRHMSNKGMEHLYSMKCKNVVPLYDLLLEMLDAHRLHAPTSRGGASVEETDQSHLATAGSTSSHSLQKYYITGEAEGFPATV
Outline: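 VM7Luc4E2 cells (endogenous full-length ER-alpha, 4×ERE-luciferase) were precultured 5 days in phenol red-free medium with 10% charcoal-stripped FBS, given 10.0nM ICI-182,780 (final), then treated with compounds at 15 concentrations for 22hr at 37C; luminescence read with ONE-Glo.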
% is scaled to controls: 0 for no effect and ±100 for the full control effect.

Clc1c(Cl)c(Cl)c(Cl)c(Cl)c1Cl
inactive: activity change, negative = inhibition [1] 3.84% [at 8.39 µM] | activity change, negative = cytotoxicity [2] 1.03% [at 8.39 µM] | activity change, negative = cytotoxicity [3] 0.531% [at 8.39 µM] | activity change, negative = cytotoxicity [4] 8.34% [at 8.39 µM] | cAMP activity change [5] -1.12% [at 8.39 µM, stronger effect = higher value] | activity change, negative = inhibition [6] 2.16% [at 8.39 µM] | activity change, negative = cytotoxicity [7] 1.86% [at 8.39 µM] | activation [8] -0.806% [at 8.39 µM] | activity change, negative = inhibition [9] -1.77% [at 8.39 µM] | activity change, negative = cytotoxicity [10] -0.673% [at 8.39 µM] | activity change, negative = cytotoxicity [11] 14.7% [at 8.39 µM] | viability change, negative = cytotoxic [12] 1.21% [at 6.97 µM] | activity change, negative = cytotoxicity [13] 6.4% [at 6.97 µM] | activation [14] -0.619% [at 6.97 µM] | activity, negative = inhibition [15] 0.118% [at 4.65 µM] | activation [16] -0.641% [at 5.23 µM]

CCCCn1cc[n+](C)c1.[Cl][Fe-]([Cl])([Cl])[Cl]
inactive: Potency [1] | Potency [2] | Potency [3] | Potency [4] | Potency [7] | Potency [10] | Potency [12] | Potency [13]

CCCCN(CCCC)C(=S)S
inactive: Potency [1] | Potency [2] | Potency [3] | Potency [4] | Potency [17] | Potency [7] | Potency [8] | Potency [9] | Potency [10] | Potency [11] | Potency [12] | Potency [13] | outcome [14]

CNC(=O)O/N=C(\C)C(C)S(C)(=O)=O (centres undefined)
active: Potency [1] 282 µM
inactive: Potency [2] | Potency [3] | Potency [4] | Potency [5] | Potency [6] | Potency [7] | Potency [8] | Potency [12] | Potency [13] | outcome [14]

C1=CCC=C1
inactive: Potency [1] | Potency [2] | Potency [3] | Potency [4] | Potency [9] | Potency [10] | Potency [11] | Potency [12] | Potency [13]

C=CCBr
inactive: Potency [1] | Potency [2] | Potency [3] | Potency [4] | Potency [17] | Potency [5] | Potency [6] | Potency [8] | Potency [9] | Potency [10] | Potency [11] | Potency [12] | Potency [13] | outcome [14] | Potency [15] | Potency [16]

ClC1=C(Cl)[C@]2(Cl)[C@@H]3[C@H]4C[C@H]([C@@H]5O[C@H]45)[C@@H]3[C@@]1(Cl)C2(Cl)Cl
inactive: Potency [2] | Potency [3] | Potency [4] | Potency [17] | Potency [5] | Potency [6] | Potency [8] | Potency [12] | Potency [13] | outcome [14] | Potency [15]
active: Potency [1] 24.3 µM

CC[N+]1(CC)CCC(OC(=O)C(O)(c2ccccc2)c2ccccc2)C1 (centres undefined)
inactive: Potency [1] | Potency [2] | Potency [3] | Potency [4] | Potency [17] | Potency [5] | Potency [7] | Potency [8] | Potency [9] | Potency [10] | Potency [12] | Potency [13] | outcome [14] | Potency [15] | Potency [16]

O.O.O.O.O.O.O=S(=O)([O-])[O-].[Ni+2]
inactive: Potency [1] | Potency [2] | Potency [3] | Potency [4] | Potency [10] | Potency [12] | Potency [13] | outcome [14]

CC[C@H](C)[C@H]1O[C@]2(C=C[C@@H]1C)C[C@@H]1C[C@@H](C/C=C(\C)[C@@H](O[C@H]3C[C@H](OC)[C@@H](O[C@H]4C[C@H](OC)[C@@H](NC)[C@H](C)O4)[C@H](C)O3)[C@@H](C)/C=C/C=C3\CO[C@@H]4[C@H](O)C(C)=C[C@@H](C(=O)O1)[C@]34O)O2
inactive: Potency [5]
active: Potency [1] 3.06 µM | Potency [2] 19.3 µM | Potency [3] 9.69 µM | Potency [4] 21.7 µM | Potency [6] 27.3 µM | Potency [10] 24.3 µM | Potency [11] 13.7 µM | Potency [12] 17.4 µM | Potency [13] 15.5 µM

O=[N+]([O-])c1cc(C(F)(F)F)c(Cl)c([N+](=O)[O-])c1Nc1ncc(C(F)(F)F)cc1Cl
inactive: Potency [17] | Potency [16]
active: Potency [1] 3.86 µM | Potency [2] 6.11 µM | Potency [3] 6.86 µM | Potency [4] 8.63 µM | Potency [6] 61.1 µM | Potency [7] 30.6 µM | Potency [10] 24.3 µM | Potency [11] 27.3 µM | Potency [12] 30.9 µM | Potency [13] 43.6 µM | Potency [15] 15.1 µM

CC(=O)O.CC(=O)O.CC(=O)O.CC(=O)O.CC(=O)O.CC(=O)O.CC(=O)O.O.O.[Cr].[Cr].[Cr]
inactive: Potency [1] | Potency [2] | Potency [3] | Potency [4] | Potency [7] | Potency [8] | Potency [9] | Potency [10] | Potency [11] | Potency [13] | outcome [14]

CCCCON=O
inactive: Potency [1] | Potency [2] | Potency [3] | Potency [4] | Potency [5] | Potency [6] | Potency [7] | Potency [8] | Potency [9] | Potency [10] | Potency [11] | Potency [12] | Potency [13] | outcome [14] | Potency [15]

COC(=O)N(OC)c1ccccc1COc1ccn(-c2ccc(Cl)cc2)n1
inactive: Potency [4] | Potency [5] | Potency [6] | Potency [8] | Potency [12] | Potency [13] | outcome [14] | Potency [15] | Potency [16]
active: Potency [1] 0.0686 µM | Potency [2] 1.37 µM | Potency [3] 0.969 µM | Potency [7] 0.864 µM | Potency [9] 4.86 µM

CC(=O)[O-].CC(=O)[O-].[Co+2]
inactive: Potency [1] | Potency [2] | Potency [3] | Potency [4] | Potency [8] | Potency [12] | Potency [13] | outcome [14]

COc1c2c(cc3c1OCO3)CCN(C)C2
inactive: Potency [1] | Potency [2] | Potency [3] | Potency [4] | Potency [5] | Potency [6] | Potency [7] | Potency [8] | Potency [9] | Potency [10] | Potency [11] | Potency [12] | outcome [14] | Potency [15]

COC(=O)c1cc(Oc2ccc(Cl)cc2Cl)ccc1[N+](=O)[O-]
active: Potency [9] 15.4 µM
inactive: Potency [1] | Potency [2] | Potency [3] | Potency [4] | Potency [17] | Potency [5] | Potency [8] | Potency [12] | Potency [13] | outcome [14]
